Common to all, as to experiment: NCI-60 one-dose screen, 48 h (100 = growth as untreated, 0 = no growth, -100 = all killed)
One assay concerns NCI-H23 lung. The following applies: 10 µM unless noted.
The next assay relates to NCI-H226 lung. The note with it: 10 µM unless noted.
In another assay the test system is NCI-H322M lung. The note with it: 10 µM unless noted.
The test system of another assay is HOP-62 NSCLC. The note with it: 10 µM unless noted.
The next assay has as its system NCI-H460 lung. The following applies: 10 µM unless noted.
In another assay the test system is HOP-92 NSCLC. The note with it: 10 µM unless noted.
Another assay concerns NCI-H522 lung. The following applies: 10 µM unless noted.
A further assay concerns A549/ATCC NSCLC. The note with it: 10 µM unless noted.
The next assay has as its system 786-0 renal. The following applies: 10 µM unless noted.
The next assay deals with COLO 205 colon. The note with it: 10 µM unless noted.
Another assay has as its system DU-145 prostate. The following applies: 10 µM unless noted.
A further assay relates to K-562 leukemia. The note with it: 10 µM unless noted.
For a further assay, the system named is MALME-3M melanoma. The following applies: 10 µM unless noted.
The next assay deals with MDA-MB-231 breast. The following applies: 10 µM unless noted.
In another assay the test system is RXF 393 renal. The following applies: 10 µM unless noted.
Another assay relates to SF-268 CNS. The note with it: 10 µM unless noted.
For the next assay, the system named is SF-295 CNS. The note with it: 10 µM unless noted.
For the next assay, the system named is SF-539 CNS. The following applies: 10 µM unless noted.
The next assay concerns UACC-257 melanoma. The following applies: 10 µM.
Another assay deals with M14 melanoma. The note with it: 10 µM unless noted.

This is part of a sample that, as a whole, favours compounds with a hit. Of some 83,000 tested, about 20% had one in any assay.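 How to read the values: 0–100, growth inhibition (40 = 60% inhibited); 0, no net growth; -100 to 0, cell death (-40 = 40% of starting cells died; -100 = all dead).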 Values without a mark were called inactive. The source made the active and inactive calls. The calls were made as follows: active = growth percent below 10; inactive = the rest.

Consider `O=C(Nc1cccc(Cl)c1)Nc1nc2ccc([N+](=O)[O-])cc2s1`, for which the growth is -20.9% (active) in the assay on NCI-H23 lung; -7.2% (active) in the assay with NCI-H226 lung; 8.75% (active) with NCI-H322M lung; -1.84% (active) with HOP-62 NSCLC; 2.75% (active) with NCI-H460 lung; -11.9% (active) in the assay on HOP-92 NSCLC. Also, the growth with NCI-H522 lung was 2.99% (active); with A549/ATCC NSCLC, 10%; in the assay with 786-0 renal, 8.65% (active); in the assay on COLO 205 colon it was -54.2% (active); with DU-145 prostate it was 15.2%; in the assay on K-562 leukemia it was 4.51% (active). In addition, the growth is -9.22% (active) in the assay on MALME-3M melanoma; -9.3% (active) in the assay with MDA-MB-231 breast; -26.4% (active) with RXF 393 renal; 9.76% (active) with SF-268 CNS; -68.9% (active) in the assay with SF-295 CNS; 7.66% (active) in the assay with SF-539 CNS. Moreover, the growth is -15.2% (active) in the assay on UACC-257 melanoma and 0.118% (active) in the assay with M14 melanoma.
Turning to `O=C1c2c(c3c4cc(Br)ccc4[nH]c3c3ccc4ccccc4c23)C(=O)N1CCN1CCCCC1`, the growth in the assay with NCI-H23 lung was 37.8%; in the assay with NCI-H226 lung, 69.2%; with NCI-H322M lung, 78%; in the assay on HOP-62 NSCLC, 33.8%; in the assay on NCI-H460 lung, -67.7% (active); with HOP-92 NSCLC it was 51.3%. In addition, the growth in the assay on NCI-H522 lung is 68%; in the assay on A549/ATCC NSCLC it was 7.63% (active); in the assay on 786-0 renal it was -84.2% (active); in the assay with COLO 205 colon, 61.7%; with DU-145 prostate, 22.9%; with K-562 leukemia it was -50.3% (active). Further, the growth with MALME-3M melanoma is 68.1%; in the assay with MDA-MB-231 breast, 77.7%; with RXF 393 renal, 59.5%; in the assay with SF-268 CNS, 38.4%; in the assay on SF-295 CNS, 23.7%; in the assay with SF-539 CNS it was 38.7%. In addition, the growth in the assay on UACC-257 melanoma was 93%; in the assay on M14 melanoma, 20%.
Turning to `O=S(=O)(Nc1ccc(C2CC2)cc1)c1ccc(-c2cnc(C3CC3)o2)cc1`, the growth in the assay with NCI-H23 lung is 73.9%; in the assay on NCI-H226 lung it was 74.9%; in the assay on NCI-H322M lung, 92.3%; with HOP-62 NSCLC, 62.2%; in the assay with NCI-H460 lung, 73.2%; in the assay with HOP-92 NSCLC it was 77.3%. For the same compound, the growth with NCI-H522 lung was 59.6%; with A549/ATCC NSCLC, 62.2%; with 786-0 renal, 88.5%; with COLO 205 colon it was 88.9%; with DU-145 prostate, 88.5%; in the assay with K-562 leukemia, 15.7%. Besides, the growth in the assay with MALME-3M melanoma is 66.6%; with MDA-MB-231 breast it was 72.5%; in the assay with RXF 393 renal, 74.6%; in the assay with SF-268 CNS, 78%; with SF-295 CNS, 49.4%; in the assay on SF-539 CNS, 62.9%. In addition, the growth in the assay with UACC-257 melanoma is 79.8%; in the assay on M14 melanoma, 53.6%.
With `O=C(CCCCCCN1CC(=O)N2[C@@H](c3ccccc3)c3[nH]c4ccccc4c3C[C@H]2C1=O)NO`, the growth in the assay on NCI-H23 lung is 70.9%; in the assay with NCI-H226 lung, 105%; in the assay on NCI-H322M lung, 72.4%; in the assay with HOP-62 NSCLC it was 58.5%; with NCI-H460 lung, 54.2%; in the assay with HOP-92 NSCLC it was 57.9%. The growth was 35% with NCI-H522 lung; 95.9% with A549/ATCC NSCLC; 93.3% with 786-0 renal; 58.8% in the assay with COLO 205 colon; 58.3% in the assay with DU-145 prostate; 26.3% with K-562 leukemia. Moreover, the growth in the assay with MALME-3M melanoma was 21.8%; in the assay with MDA-MB-231 breast, 70.1%; in the assay on RXF 393 renal it was 76.6%; with SF-268 CNS it was 82.1%; in the assay with SF-295 CNS, 57.4%; with SF-539 CNS it was 62.5%. Further, the growth in the assay with UACC-257 melanoma is 45.7%; in the assay on M14 melanoma, 49.9%.
Turning to `CC(C)=CCC[C@](C)(O)[C@H]1CC[C@]2(C)[C@@H]1CC[C@@H]1[C@@]3(C)CCC(NC(=O)c4ccccc4C(=O)O)C(C)(C)[C@@H]3CC[C@]12C` (stereo not given in full), the growth is 85.8% in the assay with NCI-H23 lung; 89.7% in the assay on NCI-H226 lung; 104% with NCI-H322M lung; 104% with HOP-62 NSCLC; 110% in the assay on NCI-H460 lung; 75.6% in the assay on HOP-92 NSCLC. Also, the growth in the assay with NCI-H522 lung was 95.3%; in the assay with A549/ATCC NSCLC, 93.1%; in the assay on 786-0 renal, 99.9%; in the assay with COLO 205 colon, -10.3% (active); in the assay on DU-145 prostate it was 96.4%; in the assay on K-562 leukemia it was 90.8%. The growth is 31.8% in the assay on MALME-3M melanoma; 82.6% in the assay with MDA-MB-231 breast; 101% in the assay with RXF 393 renal; 95.3% in the assay with SF-268 CNS; 100% with SF-295 CNS; 89.3% in the assay on SF-539 CNS. For the same compound, the growth was 30.5% with UACC-257 melanoma and 57.8% in the assay with M14 melanoma.
For the compound `Cc1cc(NS(=O)(=O)c2ccc(-c3cnc(C4CC4)o3)cc2)ccc1I`, the growth with NCI-H23 lung is 37.7%; with NCI-H226 lung it was 57.8%; in the assay with NCI-H322M lung it was 45.8%; in the assay on HOP-62 NSCLC it was 43.8%; with NCI-H460 lung, 22.2%; in the assay on HOP-92 NSCLC it was 62.4%. Also, the growth with NCI-H522 lung is 30.6%; in the assay with A549/ATCC NSCLC, 48.1%; with 786-0 renal, 46.3%; in the assay with COLO 205 colon, 22.9%; with DU-145 prostate, 26%; with K-562 leukemia, 11.6%. The growth with MALME-3M melanoma was 48.8%; in the assay on MDA-MB-231 breast, 40.9%; in the assay on RXF 393 renal it was 10.8%; with SF-268 CNS, 65.1%; in the assay on SF-295 CNS it was -2.36% (active); in the assay with SF-539 CNS it was 11.5%. For the same compound, the values for the growth with UACC-257 melanoma and in the assay with M14 melanoma were 66.8% and 24.6%, respectively.
